Compounds without any hit were thinned out: in the full panel of roughly 83,000, 20% have a hit.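 96-well plates, one dose, 48 hours. Percent growth reported; active if below 10.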 Values without a mark were called inactive. The source made the active and inactive calls.
system: HL-60(TB) leukemia; assay: NCI-60 one-dose screen, 48 h (100 = growth as untreated, 0 = no growth, -100 = all killed); details: 10 µM unless noted

**Q.** `c1ccc2cc(C[n+]3ccn(CCCCCCCn4cc[n+](Cc5ccc6ccccc6c5)c4)c3)ccc2c1` was tested. Which growth did it give?
**A.** The growth was 32.9%.

**Q.** `COc1cc(C2CC(=O)Nc3c2c(C)nn3-c2nc3ccccc3[nH]2)c(OC)c(OC)c1OC` (stereo not given) was tested. Which growth did it give?
**A.** Its growth is 21.5%.

**Q.** For `O=C(CCc1nnc2sc(Cc3ccccc3Cl)nn12)c1nc2ccccc2[nH]1`, which growth is on record?
**A.** The growth was 104%.

**Q.** With `CCOC(=O)c1ccc(NC(=S)P(=O)(c2ccccc2)c2ccccc2)cc1` as the compound, how does the growth read?
**A.** The growth was 80.4%.

**Q.** For `CCC(CCNc1cc(OC)cc2cccnc12)CN1C(=O)c2ccccc2C1=O` (stereo not given), which growth is on record?
**A.** The growth was 107%.

**Q.** How did the growth turn out when `O=C(CCN1CCCCC1)c1ccc2ccccc2c1` was run?
**A.** The growth was 112%.

**Q.** `O=C(NCCCNc1nccc(-n2ccc3cccnc32)n1)c1c(F)cccc1F` was tested. Which growth did it give?
**A.** The growth was 102%.

**Q.** For `O=C(Nc1ccc(OCc2nnc(-c3ccccc3)o2)c(F)c1)Nc1ccc(Cl)c(C(F)(F)F)c1`, which growth is on record?
**A.** Its growth is -19.7% (active).

**Q.** Which growth does the source give for `c1ccc(Cn2cc3c(c2)-c2oncc2CC3)cc1` here?
**A.** The growth was 11.5%.

**Q.** How did the growth turn out when `CC(C)CCSc1nc(NNC(N)=O)c(C#N)c(-c2ccccc2)n1` was run?
**A.** The growth was 99.8%.

**Q.** How did the growth turn out when `CCN1C(=O)C2(Nc3ccccc3S2)c2cc(C)ccc21` (stereo not given) was run?
**A.** Its growth is 118%.

**Q.** For `CC(C)=C[C@@H]1c2c(c3ccccc3n(C)c2=O)O[C@H]2c3c(c4ccccc4n(C)c3=O)OC(C)(C)[C@@H]12`, which growth is on record?
**A.** Its growth is 20.4%.

**Q.** With `CO[C@H](C(=O)[C@@H](O)[C@@H](C)O)[C@@H]1Cc2cc3cc(O[C@H]4C[C@@H](O[C@H]5C[C@@H](O)[C@H](O)C(C)O5)[C@H](O)C(C)O4)c(C)c(O)c3c(O)c2C(=O)[C@H]1O[C@H]1C[C@@H](O[C@H]2C[C@@H](O[C@H]3C[C@@H](OC)[C@H](O)C(C)O3)[C@@H](O)C(C)O2)C(O)(O)C(C)O1` (stereo not given in full) as the compound, how does the growth read?
**A.** Its growth is 26.8%.

**Q.** How did the growth turn out when `O=C1OC(=O)C2C1C1(Cl)C(Cl)=C(Cl)C2(Cl)C2C(=O)OC(=O)C21` (stereo not given) was run?
**A.** The growth was 98%.

**Q.** For `ClC1C2CC(c3ccccc32)C1Cl` (stereo not given), which growth is on record?
**A.** Its growth is 131%.

**Q.** For `CCNCCCn1c2c(c3ccc([N+](=O)[O-])cc3c1=O)C(=O)c1cc(OC)cnc1-2`, which growth is on record?
**A.** The growth was -36% (active).

**Q.** With `CN(C)CCCNCc1ccc(-c2ccc(F)c(Cl)c2)o1` as the compound, how does the growth read?
**A.** Its growth is -4.95% (active).

**Q.** With `O=C(c1nc2ccccc2[nH]1)C1C(c2ccc([N+](=O)[O-])cc2)C2CC3CCCCC3N2[C@@]12C(=O)Nc1cc(Cl)ccc12` (stereo not given in full) as the compound, how does the growth read?
**A.** The growth was 8.45% (active).

**Q.** For `CC1(C)OC(=O)C(=Cc2cccc(Br)c2)C(=O)O1`, which growth is on record?
**A.** The growth was 83.4%.

**Q.** How did the growth turn out when `COc1ccc(-c2nn(-c3cccc(NC(=O)c4cc(C(F)(F)F)cc(C(F)(F)F)c4)c3)cc2-c2ccncc2)cc1Cl` was run?
**A.** Its growth is 88.9%.

**Q.** For `[2H]C([2H])([2H])Oc1ccc(F)cc1/C=C/C(=O)/C=C(O)/C=C/c1cc(F)ccc1OC([2H])([2H])[2H]`, which growth is on record?
**A.** The growth was 77.3%.

**Q.** How did the growth turn out when `COc1ccc2c(c1)C/C(=C\c1cc(-c3cc(OC)c(OC)c(OC)c3)n[nH]1)C2=O` was run?
**A.** The growth was 79%.

**Q.** Which growth does the source give for `COc1cc(Cl)cc(-c2nn(-c3cccc(NC(=O)c4ccc(Cl)c(Cl)c4)c3)cc2-c2ccncc2)c1` here?
**A.** The growth was 94.1%.

**Q.** Which growth does the source give for `COc1ccc(C2C3=C(COC3=O)N(CCO)c3cc4c(cc32)OCO4)cc1OC` (stereo not given) here?
**A.** The growth was 65.7%.

**Q.** For `CN(C)c1ccc(C2C(C#N)=C(/N=C/c3ccccc3)Oc3c2ccc2ccccc32)cc1` (stereo not given), which growth is on record?
**A.** The growth was 29.5%.

**Q.** Which growth does the source give for `c1ccc(-c2cn(-c3ccccc3)c(-c3ccccc3)n2)cc1` here?
**A.** The growth was 40.3%.

**Q.** `CCn1cc(C(=O)N/N=C/c2ccccc2)c(=O)c2cc(F)c(N3CCNC(C)C3)c(F)c21` (stereo not given) was tested. Which growth did it give?
**A.** The growth was 18.1%.

**Q.** How did the growth turn out when `C#CCNC(=O)[C@]1(C)CCC[C@@]2(C)[C@H]1CC=C1C=C(C(C)C)CC[C@@H]12` was run?
**A.** The growth was 131%.

**Q.** Which growth does the source give for `CCCCOc1ccc(C(C)(C)c2ccc(OCCCC)cc2)cc1` here?
**A.** Its growth is 92.5%.

**Q.** With `NC(=O)c1cc(I)ccc1NC(=O)/C=C/c1ccccc1Cl` as the compound, how does the growth read?
**A.** The growth was -34.5% (active).

**Q.** For `N#CSCc1cc(Cl)c(CSC#N)cc1Cl`, which growth is on record?
**A.** The growth was 22.1%.

**Q.** How did the growth turn out when `CCCCCCCCCCSc1ncnc2nc[nH]c12` was run?
**A.** The growth was 73.9%.

**Q.** Which growth does the source give for `Cc1nc2ccccc2c(/C=C/c2ccccc2)c1C(=O)/C=C/c1ccc(C(F)(F)F)cc1` here?
**A.** The growth was -26.9% (active).

**Q.** With `CC[C@@](C)(NC(=O)[C@H](C)NC(=O)CCNC(=O)C(C)(C)NC(=O)[C@H](C)NC(=O)[C@@H]1CCCN1C(=O)[C@@](C)(CC)NC(=O)[C@H](Cc1ccccc1)NC(=O)C1CCCN1C(=O)C(C)(C)NC(=O)C1CCCN1C(=O)C(C)(C)NC(C)=O)C(=O)NCCC(=O)N[C@@H](CC(C)C)C(=O)NC(C)(C)C(=O)NCCC(=O)N[C@@H](CC(C)C)C(=O)NC(C)(C)C(=O)NC(C)(C)C(=O)N[C@@H](CC(C)C)C(=O)NCCC(=O)NCO` (stereo not given in full) as the compound, how does the growth read?
**A.** The growth was -62.3% (active).

**Q.** For `CCCCCCCCCCCCCC1=NCCN1CCO`, which growth is on record?
**A.** Its growth is 2.28% (active).

**Q.** With `O=C(Nc1ccc(NS(=O)(=O)c2ccc(F)cc2)cc1)C12CC3CC(CC(C3)C1)C2` as the compound, how does the growth read?
**A.** Its growth is 96.1%.

**Q.** `COc1ccc2c(c1)O/C(=C\c1ncc([N+](=O)[O-])n1C)C2=O` was tested. Which growth did it give?
**A.** The growth was -3.86% (active).

**Q.** For `C=C1CC[C@@H]2C(C)(C)[C@H](O)CC[C@@]2(C)[C@@H]1COc1ccc2ccc(=O)oc2c1`, which growth is on record?
**A.** The growth was 46.4%.

**Q.** `CC[C@H](Nc1cc(C)nc(N)n1)c1nc2cccc(NCc3ccc(C(=O)NO)cc3)c2c(=O)n1-c1ccccc1` was tested. Which growth did it give?
**A.** Its growth is 2.35% (active).

**Q.** With `O=C(NNc1cnccn1)c1nc2cc(F)ccc2n2cccc12` as the compound, how does the growth read?
**A.** Its growth is 2.46% (active).
